PubChem BioAssay
A number with no mark means an inactive call. Calls of active or inactive are those of the source. Cut-off read from the data, not from the text of the source, unless noted: active = inhibition above about 44%; inactive = the rest.

Columns and labels:
[1] = StAR promoter reporter inhibitors, counter-screen for LRH-1 inverse agonist project, cell-based, luminescence, high throughput (AID 651611; in the data active = inhibition above about 28%); conditions: StAR promoter luciferase reporter counterscreen, at 3.6 µM, stronger effect = higher value
[2] = molecular target: Nuclear receptor subfamily 5 group A member 2 (Homo sapiens) (UniProt O00482); assay: NR5A2 activity suppression in reporter cells – cell-based, luminescence, confirmation (AID 651613; in the data active = inhibition above about 42%;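 note: HEK293T cells co-transfected with LRH-1 and StAR promoter luciferase reporter; 0% = vehicle wells and 100% = parental cells lacking receptor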); conditions: cell-based LRH-1 luciferase reporter, inverse agonism; at 3.6 µM; stronger effect = higher value
Chain of Nuclear receptor subfamily 5 group A member 2 (Homo sapiens) (O00482 whole entry, looked up): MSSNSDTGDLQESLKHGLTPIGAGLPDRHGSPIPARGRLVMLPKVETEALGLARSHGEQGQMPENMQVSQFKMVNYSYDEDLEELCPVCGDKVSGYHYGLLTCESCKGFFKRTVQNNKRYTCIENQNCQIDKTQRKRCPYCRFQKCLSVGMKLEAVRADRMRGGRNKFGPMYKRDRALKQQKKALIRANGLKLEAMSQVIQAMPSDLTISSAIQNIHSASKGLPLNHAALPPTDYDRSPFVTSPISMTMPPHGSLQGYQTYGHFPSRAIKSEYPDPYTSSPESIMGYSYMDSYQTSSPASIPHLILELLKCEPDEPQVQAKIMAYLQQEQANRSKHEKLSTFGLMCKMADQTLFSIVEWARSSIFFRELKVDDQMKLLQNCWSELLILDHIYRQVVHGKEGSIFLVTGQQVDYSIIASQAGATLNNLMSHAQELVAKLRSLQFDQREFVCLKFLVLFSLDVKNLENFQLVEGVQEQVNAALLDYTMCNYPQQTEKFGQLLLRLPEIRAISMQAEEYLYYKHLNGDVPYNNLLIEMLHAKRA

[3] = molecular target: Steroidogenic factor 1 (Homo sapiens) (UniProt Q13285); assay: inverse agonism at SF1 nuclear receptor – cell-based, luminescence, high throughput, counter-screen for LRH-1 inverse agonist project (AID 651614); conditions: cell-based SF1 luciferase reporter, at 3.6 µM, stronger effect = higher value;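 note: cells cotransfected with StAR promoter reporter and SF1 expression vector; 0% = vehicle on cells with receptor and 100% = vehicle on cells lacking receptor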
Chain of Steroidogenic factor 1 (Homo sapiens) (Q13285 whole entry, looked up, the tested form may be a part): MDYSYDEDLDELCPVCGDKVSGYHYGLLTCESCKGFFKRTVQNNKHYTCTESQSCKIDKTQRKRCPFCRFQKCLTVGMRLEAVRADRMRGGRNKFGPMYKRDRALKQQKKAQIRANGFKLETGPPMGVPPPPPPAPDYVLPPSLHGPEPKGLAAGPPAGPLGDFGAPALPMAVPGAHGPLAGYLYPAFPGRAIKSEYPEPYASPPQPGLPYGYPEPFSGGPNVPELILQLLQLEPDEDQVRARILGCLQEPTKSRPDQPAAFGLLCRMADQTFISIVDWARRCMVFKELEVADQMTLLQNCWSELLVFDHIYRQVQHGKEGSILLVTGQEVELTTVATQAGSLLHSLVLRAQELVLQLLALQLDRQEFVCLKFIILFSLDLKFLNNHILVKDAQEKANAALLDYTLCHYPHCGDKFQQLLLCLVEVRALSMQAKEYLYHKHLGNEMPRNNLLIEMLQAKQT

[4] = compounds suppressing VP16-driven luciferase signal – cell-based, luminescence, high throughput, counter-screen for LRH-1 inverse agonist project (AID 651615; in the data active = inhibition above about 33%); conditions: Gal4-VP16 luciferase reporter cells, at 3.6 µM, stronger effect = higher value

SMILES | inhibition [1] | inhibition [2] | inhibition [3] | inhibition [4]
O=C(Nc1cc(C(F)(F)F)ccc1-n1cncn1)c1ccc([N+](=O)[O-])o1 | 22.2% | 57.7% (active) | 49.1% (active) | -15.7%
COC(=O)c1ccc(NC(=O)CSc2ccc(-c3ccccn3)nn2)cc1 | -13.3% | 52.9% (active) | 41.7% | -18%
CCc1cc(=O)oc2c(C)c(OCC(=O)NC3CC(C)(C)NC(C)(C)C3)ccc12 | 4.17% | 56.7% (active) | 56.1% (active) | 3.79%
Cc1c(C(=O)Nc2ccc(Cc3ccncc3)cc2)cccc1[N+](=O)[O-] | -10.9% | 56.2% (active) | 49.9% (active) | 19.6%
CC(NC(=O)c1ccco1)C(c1cccs1)N1CCN(c2ccccc2)CC1 (configuration not stated) | 6.91% | 34.9% | 34.2% | -0.25%
COc1cc2c(cc1OC)C(c1ccc(-c3ccc(Cl)cc3Cl)o1)=NCC2 | 36.4% (active) | 58.4% (active) | 61% (active) | 62.5% (active)
Cc1nnc(SCC(=O)Nc2ccc(N3CCN(S(C)(=O)=O)CC3)cc2)o1 | -2.52% | 50.8% (active) | 50.2% (active) | -9.83%
CC(C)c1ccc(NC(=O)CSc2nc(=O)[nH]c3c2CCCC3)cc1 | 16.1% | 58.5% (active) | 47.3% (active) | -10.5%
CSCc1c(C(=O)Nc2ccccc2N2CCOCC2)oc2ccccc12 | 7.6% | 65.9% (active) | 62.5% (active) | 14.2%
Cc1c(F)cccc1NS(=O)(=O)c1ccc(N2CCCC2=O)cc1 | -2.14% | 56% (active) | 47.1% (active) | 3.58%
CN(Cc1cccs1)c1nc(-c2cccnc2)nc2ccccc12 | 9.82% | 54.4% (active) | 43% (active) | 5.14%
COc1cccc(/C=N/Nc2nc(Nc3ccccc3)nc(-n3nc(C)cc3C)n2)c1O | 40.7% (active) | -7.01% | 0.2% | -6.05%
Cc1onc(-c2ccccc2)c1C(=O)O/N=C(\N)c1ccc([N+](=O)[O-])o1 | 11.5% | 64.5% (active) | 61.9% (active) | -9.42%
COc1ccc(NS(=O)(=O)c2ccc(OCC(=O)N3CCOCC3)cc2)cc1Cl | -8.5% | 35.7% | 34.3% | 6.15%
CCN(CC)C1Oc2cc3c(cc2C(c2cc(OC)c(OC)c(OC)c2)C1C)OCO3 (configuration not stated) | 31.5% (active) | 18.4% | 29.8% | 25.9%
Cc1cc(C)c2c(=O)[nH]c(SCC(=O)Nc3ccc(Br)cc3)nc2n1 | 9.16% | 47.8% (active) | 30.6% | -6.94%
CCn1c2ccccc2c2cc(/C=N/n3cnnc3)ccc21 | -4.6% | 30.4% | 19.8% | 10.1%
CS(=O)(=O)c1ccc2nc(NC(=O)C3CC(=O)N(c4ccccc4)C3)sc2c1 (configuration not stated) | 29.6% (active) | 60.4% (active) | 55.9% (active) | 11.3%
COc1ccc(-c2oc(=O)c3cc(OC)c(OC)cc3c2C#CCCO)cc1 | 33.4% (active) | 28.7% | 29.1% | -1.67%
COc1ccc(Br)cc1/C=C/C(=O)c1ccc(NC(C)=O)cc1 | 81.4% (active) | 95% (active) | 94.5% (active) | 85.4% (active)
O=C(NNc1ccc([N+](=O)[O-])cc1[N+](=O)[O-])c1ccco1 | 12.4% | 57.6% (active) | 60% (active) | 3.35%
Cc1cc(Br)ccc1NC(=O)CN1C(=O)C2CC=CCC2C1=O (configuration not stated) | 7.07% | 61.7% (active) | 44.1% (active) | -7.81%
Cc1cccc(NC(=O)COC(=O)CN2C(=O)c3ccccc3C2=O)c1C | 7.19% | 51% (active) | 47.8% (active) | -15%
Nc1cccc(OCCCCCOc2cccc(N)c2)c1 | -18.2% | 41.7% (active) | 54% (active) | -5%
O=C(Nc1ccc(Cc2ccncc2)cc1)c1ccc([N+](=O)[O-])o1 | 16.6% | 55.5% (active) | 63.6% (active) | -16.8%
COc1ccc(Cc2c(-c3cccc(Cl)c3)nc3cc(C)c(Br)c(C)n23)c(C)c1 | 3.35% | 41.3% (active) | 36.9% | -4.66%
COc1ccc(NC(=O)CSc2sc3c(O)cc(=O)[nH]c3c2C#N)c(OC)c1 | 1.46% | 48.8% (active) | 47.3% (active) | 2.48%

SMILES | inhibition [1] | inhibition [2] | inhibition [3] | inhibition [4]
O=C(CSc1nnc(CNC(=O)c2ccccc2F)o1)Nc1ccc2c(c1)OCCO2 | 10.5% | 56.9% (active) | 51.6% (active) | -7.98%
COc1ccc(C2=CC(=O)OC3(CCCC3)O2)cc1 | 15% | 60.5% (active) | 54.5% (active) | -0.06%
Cc1ccn2c(=O)nc(SCC(=O)Nc3ccc4c(c3)OCCO4)nc2c1 | -9.07% | 49.3% (active) | 51% (active) | -15.9%
COC(=O)c1ccc(COc2ccc(/C=N/NC(N)=S)cc2)o1 | 17.7% | 55.8% (active) | 59% (active) | 15.7%
C/C(CC1CC(C)(C)OC1=O)=N/Nc1nc(-c2ccccc2)cs1 (configuration not stated) | -5.65% | 47.3% (active) | 54.3% (active) | -29.5%
CCCCOCCCNc1ncnc2c1[nH]c1ccccc12 | 13.1% | 50% (active) | 53.6% (active) | 42.3% (active)
NC(=S)N/N=C/c1ccc(-c2ccc([N+](=O)[O-])cc2)o1 | -7.04% | 52.5% (active) | 44.5% (active) | 13.5%
CCOc1ccc(CCNC(=O)COC(=O)COc2ccc(Br)cc2)cc1OCC | 4.03% | 49.1% (active) | 56.3% (active) | 4.38%
C#CCSc1nsc(SCC#C)c1C#N | 3.79% | 53.4% (active) | 50.9% (active) | -20%
CCOc1ccc(CCNC(=O)COC(=O)c2ccc(F)c(S(=O)(=O)N3CCOCC3)c2)cc1OCC | 10.3% | 61.8% (active) | 61.6% (active) | -3.82%
CCn1c2ccccc2c2cc(/C=N/n3c(C)nnc3C)ccc21 | 27.4% | 26.4% | 38.5% | -25%
CN(C)c1ccc(C(=O)OCC(=O)Nc2ccc(N3CCOCC3)cc2)cc1 | -5.42% | 62% (active) | 55.8% (active) | -6.21%
COc1cc(C(=O)Nc2sc3c(c2C#N)CCN(C(C)=O)C3)cc(OC)c1OC | 23.3% | 66.3% (active) | 62.2% (active) | -16.2%
Cc1cc(OCC(=O)Nc2cccnc2)c2c(C)c(C)c(=O)oc2c1 | 10.8% | 63.2% (active) | 52.8% (active) | -34.7%
COC(=O)c1ccc(NC(=O)CN2C(=O)CNC2=O)cc1 | 11.5% | 62.9% (active) | 50.9% (active) | -6.93%
Cc1ccc2nsnc2c1NC(=O)c1ccc([N+](=O)[O-])o1 | 14.4% | 57.8% (active) | 55.7% (active) | -22.5%
Cc1cc2oc(=O)cc(C)c2cc1NC(=O)CCl | 32.9% (active) | 58.9% (active) | 57.7% (active) | -57.1%
CCOc1ccc(CCNC(=O)COC(=O)c2cc([N+](=O)[O-])ccc2N2CCOCC2)cc1OCC | 9.91% | 58.4% (active) | 56.6% (active) | -11.1%
CCOc1ccc(NC(=O)Cn2nc(-c3ccccc3Cl)n(CC)c2=S)cc1 | 1.73% | 60.4% (active) | 54.6% (active) | 2.74%
O=C(C[n+]1ccc(Cc2ccccc2)cc1)Nc1ccc([N+](=O)[O-])cc1Cl | 5.98% | 54.7% (active) | 45.6% (active) | 5.52%
Cn1c(CN2CCN(c3cccc(Cl)c3)CC2)nc2ccccc21 | -11.3% | 23.1% | 36.9% | -12.9%
O=C(CCl)N(c1ccc(Cl)cc1)c1c[nH]c2ccccc12 | 25.4% | 67.1% (active) | 58% (active) | 30.4%
COc1ccc(NC(=O)CSC2=C(C#N)C(c3ccco3)C3=C(CCCC3=O)N2)c(OC)c1 (configuration not stated) | 14% | 55.5% (active) | 52.5% (active) | -14.7%
COc1cc(-c2cc(C(=O)Nc3ccncc3)c3ccccc3n2)cc(OC)c1OC | 28.4% (active) | 40.9% | 40.5% | -10.9%
CCN(CC)S(=O)(=O)c1cc(NC(=O)CCCOc2ccc(C(C)=O)cc2)ccc1C | 2.6% | 42.6% (active) | 19.8% | 21.1%
COc1cc(OC)cc(C(=O)N[C@H](C(=O)OCC(=O)Nc2ccc3c(c2)OCO3)C(C)C)c1 | 14.4% | 48.1% (active) | 45.9% (active) | -4.48%
